Only some compounds are listed: those with a hit (about 4.6% of all), similar ones and a draw of the others.
hgDAF12 agonist: activates the H. glycines DAF-12 receptor ligand-binding domain; activation, % at 6.8 µM; HEK293 GAL4-hgDAF12 UAS-luciferase reporter, agonist luminescence; normalized to butyrate control; 1.8% of 370,000 active;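 active = activation above a cutoff set at the mean of all screened compounds plus 3 SD, cut at about 10% in these data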;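 also: 0% = DMSO wells and 100% = sodium butyrate wells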
hcDAF12 agonist: activates DAF-12 receptor from parasite H. contortus; HEK293 hcDAF-12 lit1-tk-luc reporter, luminescence; 0% DMSO, 100% Δ7-dafachronic acid; 1.4% of 370,000 active; activation, % at 6.8 µM; AID 652067;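 active = activation above the mean of all tested compounds plus 3 SD, cut at about 5.5% in these data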;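 also: 100% = response to 3 µM Δ7-dafachronic acid high control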
DAX1 inh-1: DAX1 (NR0B1) inhibition, primary screen; HEK293T StAR-luciferase reporter, SF-1/DAX-1 repression relief; inhibition, % at 6.8 µM; 1.1% of 370,000 active;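 active = inhibition above the mean over all tested compounds plus 3 SD, cut at about 3.6% in these data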;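 also: 0% = DAX-1 cells with DMSO and 100% = cells lacking DAX-1 with DMSO; higher inhibition means more luminescence from relief of DAX-1 repression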
Wee1 degr inh: inhibitors of human Wee1 degradation | P30291 | HeLa Luc-Wee1K328M stability, luciferase luminescence; 100% = proteasome inhibitor MG132 effect | reporter increase, % at 5 µM | 1.2% of 220,000 active;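 active = activation above the mean of all tested compounds plus 3 SD, set per screening run, cut at about 8.8% in these data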;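 also: cells exposed to compound for 20 h before luminescence read; 0% = DMSO alone and 100% = MG132 at 30 µM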
ssDAF12 agonist: activators of S. stercoralis DAF-12 nuclear receptor; HEK293 ssDAF-12/GRIP1 lit1-tk-luc reporter, luminescence; % of 3 µM dafachronic acid response; activation, % at 6.8 µM; 1% of 370,000 active; AID 652126;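 active = activation above the mean over all tested compounds plus 3 SD, cut at about 0.9% in these data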;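 also: 0% = DMSO-only wells and 100% = 3 µM delta7-dafachronic acid wells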
DAX1 inh-2: NR0B1 (DAX1) inhibition. P51843. HEK293 Gal4-DAX1 luciferase reporter, luminescence. inhibition, % at 6.75 µM. 0.99% of 340,000 active;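 active = inhibition above the mean over all tested compounds plus 3 SD, cut at about 4.2% in these data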;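 also: 0% = DAX1-transfected cells with DMSO and 100% = empty-vector control cells with DMSO; inhibition shows as a rise in luminescence from relieved DAX1 repression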
Target sequence (P51843 207-470 limits assumed): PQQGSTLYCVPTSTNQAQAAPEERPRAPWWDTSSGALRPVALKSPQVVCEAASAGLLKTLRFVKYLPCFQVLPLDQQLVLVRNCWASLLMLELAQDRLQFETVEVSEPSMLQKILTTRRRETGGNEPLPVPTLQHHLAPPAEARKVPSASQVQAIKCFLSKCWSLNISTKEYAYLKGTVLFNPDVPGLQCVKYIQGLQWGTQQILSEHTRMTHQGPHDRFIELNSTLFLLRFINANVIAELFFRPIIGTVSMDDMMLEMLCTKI
* hit, by the source's call.

What do the screens show for `CCc1ccc(OCC(=O)NC(=S)Nc2ccc(F)cc2)c(Br)c1`?
hgDAF12 agonist: 3.0; hcDAF12 agonist: 1.5; DAX1 inh-1: 0.4; Wee1 degr inh: -1.7; ssDAF12 agonist: -0.8; DAX1 inh-2: 1.9

How did CC(=O)c1sc(N/N=C\c2ccccc2O)nc1C do in these assays?
hgDAF12 agonist: 25.5*; hcDAF12 agonist: 5.1; DAX1 inh-1: 1.1; Wee1 degr inh: -0.8; ssDAF12 agonist: 0.1; DAX1 inh-2: 2.0

Results for O=C(Cc1c[nH]c2ccccc12)Nc1ccc(Nc2ccncc2)cc1 ?
hgDAF12 agonist: -1.8; hcDAF12 agonist: 6.0*; DAX1 inh-1: 0.1; ssDAF12 agonist: 0.3

How did Cc1ccc(/C=N/NC(=O)c2ccc(Br)o2)s1 do in these assays?
hgDAF12 agonist: 8.0; hcDAF12 agonist: 3.8; DAX1 inh-1: 1.7; Wee1 degr inh: 2.5; ssDAF12 agonist: -0.8; DAX1 inh-2: 1.9

How did Cc1c2ccncc2cc2c1[nH]c1ccccc12 do in these assays?
hgDAF12 agonist: 10.9*; hcDAF12 agonist: 3.7; DAX1 inh-1: -2.6; ssDAF12 agonist: -1.1; DAX1 inh-2: -2.4

What do the screens show for `O=C(NC(c1ccccc1)c1ccccc1)C1CCCC1`?
hgDAF12 agonist: 2.8; hcDAF12 agonist: 0.1; DAX1 inh-1: -0.4; Wee1 degr inh: 2.7; ssDAF12 agonist: 1.4*; DAX1 inh-2: 0.4

Results for O=C(O)c1ccc(Oc2ccc([N+](=O)[O-])cc2)c([N+](=O)[O-])c1 ?
hgDAF12 agonist: 1.7; hcDAF12 agonist: -0.8; DAX1 inh-1: -1.6; ssDAF12 agonist: -1.7; DAX1 inh-2: -0.2

How did CCN(C(=O)COC(=O)c1ccc[nH]c1=O)c1cccc2ccccc12 do in these assays?
hgDAF12 agonist: 1.6; hcDAF12 agonist: 1.2; DAX1 inh-1: -1.3; ssDAF12 agonist: -0.8; DAX1 inh-2: -0.1

How did Cc1ccc(/C=C/c2nnc(-c3ccc(C)cc3)o2)cc1 do in these assays?
hgDAF12 agonist: 2.4; hcDAF12 agonist: 1.4; DAX1 inh-1: 0.6; Wee1 degr inh: -2.3; ssDAF12 agonist: -1.0; DAX1 inh-2: 0.2

Results for Cc1ccc(-c2nc3cc(N)ccc3o2)c(C)c1 ?
hgDAF12 agonist: 12.4*; hcDAF12 agonist: 4.8; DAX1 inh-1: 2.5; Wee1 degr inh: 2.0; ssDAF12 agonist: 0.0; DAX1 inh-2: 0.8

What do the screens show for `S=C(NN=C(C1CC1)C1CC1)Nc1ccccc1`?
hgDAF12 agonist: 10.3; hcDAF12 agonist: -0.9; DAX1 inh-1: 0.6; Wee1 degr inh: 1.3; ssDAF12 agonist: -0.7; DAX1 inh-2: 6.8*

Results for CC(C)(C)NC(=O)C(c1cc2ccccc2o1)n1c(=O)c(-c2ccccc2)nc2ccccc21 (centres undefined) ?
hgDAF12 agonist: 3.0; hcDAF12 agonist: 3.6; DAX1 inh-1: 1.0; ssDAF12 agonist: 1.1*

What do the screens show for `O=C(Nc1ccsn1)c1ccc(Cl)cc1Cl`?
hgDAF12 agonist: 11.6*; hcDAF12 agonist: 0.5; DAX1 inh-1: -0.1; Wee1 degr inh: 2.2; ssDAF12 agonist: -0.8; DAX1 inh-2: 4.5*

What do the screens show for `N/C(=N\OC(=O)Cc1cccs1)c1ccc([N+](=O)[O-])cc1`?
hgDAF12 agonist: 11.2*; hcDAF12 agonist: -0.8; DAX1 inh-1: -0.5; Wee1 degr inh: -0.3; ssDAF12 agonist: -0.8; DAX1 inh-2: -1.0

Results for Cc1ccc(-c2ccc(C(=O)Nc3ccccc3)o2)c2ccccc12 ?
hgDAF12 agonist: 2.6; hcDAF12 agonist: -1.6; DAX1 inh-1: -0.4; Wee1 degr inh: 1.1; ssDAF12 agonist: -1.5; DAX1 inh-2: 0.0

Results for COc1cc(C(=O)Nc2ccc([N+](=O)[O-])cn2)cc(OC)c1OC ?
hgDAF12 agonist: -0.8; hcDAF12 agonist: -1.4; DAX1 inh-1: -0.3; Wee1 degr inh: 1.2; ssDAF12 agonist: -1.5; DAX1 inh-2: -1.1

Results for S=C(NCCc1ccccc1)NC1CCCCCC1 ?
hgDAF12 agonist: 10.9*; hcDAF12 agonist: 2.8; DAX1 inh-1: 2.7; Wee1 degr inh: 8.4; ssDAF12 agonist: -0.4; DAX1 inh-2: 2.6

Screening data as filed in PubChem BioAssay.
